# Compound activity deposited in PubChem by National Center for Advancing Translational Sciences (NCATS).
# Compounds with a hit are over-represented: about 2.6% of the library has one in this group of screens.
# Cruzain Triton: blocks cruzain activity in presence of Triton detergent; Potency, µM, for the others: max response, negative = inhibition, most hits filed as inhibitors; AID 1478; purified cruzain, Z-FR-AMC fluorescence, 0.01% Triton; 200,000 tested, 0.43% active; P25779;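 further: plate controls were neutral wells for no effect and buffer without enzyme for full effect; nearly all actives have a fitted effect of over 40% in size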
# Target sequence (P25779 123-467 limits assumed): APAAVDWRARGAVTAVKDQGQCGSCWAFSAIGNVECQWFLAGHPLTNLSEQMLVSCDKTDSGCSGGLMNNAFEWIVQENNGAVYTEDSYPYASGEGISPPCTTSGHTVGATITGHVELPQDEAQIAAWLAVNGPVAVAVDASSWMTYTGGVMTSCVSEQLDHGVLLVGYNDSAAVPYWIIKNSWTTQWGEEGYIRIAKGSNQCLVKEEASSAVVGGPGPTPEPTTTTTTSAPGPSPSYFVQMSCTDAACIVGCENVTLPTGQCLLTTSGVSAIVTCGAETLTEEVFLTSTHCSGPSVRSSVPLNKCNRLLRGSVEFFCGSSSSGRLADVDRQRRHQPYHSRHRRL
#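 Detergent-containing arm of a paired screen for aggregation-based inhibition: 0.01% Triton X-100 present. Cruzain at 1.5 nM cleaved 2 uM Z-FR-AMC at pH 5.5 with 5 mM DTT; AMC fluorescence gain over 60 s measured activity.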
# Cruzain inh noDet: inhibitors of Trypanosoma cruzi cruzain without detergent | P25779 | purified cruzain, Z-FR-AMC fluorescence, no detergent | Potency, µM, without a hit: max response, negative = inhibition, actives largely listed as inhibitors | 200,000 tested, 2.3% active;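 further: plate controls were enzyme without inhibitor for no effect and buffer without enzyme for full effect; nearly all actives have a fitted effect of over 40% in size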
#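 Purified cruzain at 1.5 nM, pre-incubated 15 min with compound at room temperature in 100 mM sodium acetate pH 5.5, 5 mM DTT, 0.00005% Triton X-100. Reaction started with 2 uM Z-FR-AMC; AMC fluorescence increase over 60 s gives rate.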
# An asterisk follows results filed as active; u = inconclusive; ! = not active in a repeat. The call rests on the fitted dose curve; in most records, active means well fitted curve in the direction sought with a large enough effect; inconclusive means small, poorly fitted or top-dose-only effect, or another doubt; inactive means no such curve, though single readings can be large; an effect the other way counts as inactive or inconclusive. Potency means the concentration at half of the fitted maximal effect.
SMILES,Cruzain Triton,Cruzain inh noDet
COc1ccc(S(=O)(=O)Nc2ccc(-c3cn4c(C)csc4n3)cc2)cc1,-4%,25µM*
C/C(=N\Nc1nc(-c2cc(C)ccc2C)cs1)c1cc2c(ccc3ccccc32)oc1=O,-8%,7.9µM*
CC(=O)c1ccc(N2C(=O)N(CC(=O)c3ccc(C)cc3)c3ccccc3S2(=O)=O)cc1,0%,u
CCCCNc1nc2c(S(=O)(=O)c3ccc(C)cc3)nnn2c2ccsc12,2%,5%
CN1CCN(c2nc(C#N)cc(-c3ccccc3)n2)CC1,-22%,u
COc1cc2c(cc1NC(=O)/C=C/c1cc(OC)c(OC)c(OC)c1)oc1ccccc12,-5%,u
Nn1c(SCC(=O)NC2CCCCC2)nnc1-c1ccc(Cl)cc1,0%,-1%
O=C(NC(C(=O)N/N=C/c1ccccc1)c1n[nH]c(=O)c2ccccc12)c1ccccc1 (stereo not drawn),-9%,-13%
CC(/C=C1\N=C(SCc2ccccc2Cl)SC1=O)=C\c1ccccc1,-5%,25µM*
COC(=O)c1c(-c2ccccc2)csc1NC(=O)CSc1ncnc2sc(C)c(C)c12,-1%,6.3µM*
COc1ccc2[nH]c(=O)c(CN(C3CCCCC3)C(c3nnnn3Cc3ccco3)C(C)C)cc2c1 (stereo not drawn),-24%,u
COc1ccc(N2CCC(CNS(=O)(=O)c3cccc(C(F)(F)F)c3)C2)cc1 (stereo not drawn),-5%,25µM*
O=C(Oc1ccc(/C=N/NC(=O)c2ccccc2O)cc1)c1ccccc1,-10%,-18%
Cc1cccc(NC(=O)c2ccc(F)c(S(=O)(=O)N3CCN(c4ccc(F)cc4)CC3)c2)c1,0%,u
O=C(CSc1nncn1-c1ccccc1)Nc1cc(Cl)cc(Cl)c1,-2%,25µM*
C/C(=N\NC(=O)c1ccc(C)cc1C)c1ccc2c(c1)Nc1ccccc1S2,-2%,u
Cc1ccc2nc(SCC(=O)c3ccc4c(c3)OCO4)[nH]c2c1,-3%,u
CCCCCCc1cc2cc(S(=O)(=O)c3ccc(Cl)cc3)c(=O)oc2cc1O,-5%,13µM*
COc1ccc(C(=O)c2ccc(O)cc2)c(O)c1O,-1%,-11%
COc1cc2c3cc1Oc1c(O)c(OC)cc4c1[C@@H](Cc1ccc(cc1)Oc1cc(ccc1O)C[C@H]3N(C)CC2)N(C)CC4,-7%,-10%
COc1ccc(C(=O)NC(=S)Nc2cc3oc4ccccc4c3cc2OC)cc1,-3%,7.9µM*
O=C(/C=C\Nc1cccc(F)c1)c1ccc2c(c1)OCO2,2%,25µM*
Cc1nnc(NC(=O)CSc2ncnc3scc(-c4ccccc4)c23)s1,1%,-26%
C(#Cc1ccccc1)C[N+]1(CC#Cc2ccccc2)CCCC1,-3%,-13%
N#C/C(=C/c1cn(Cc2ccc(F)cc2)c2ccccc12)C(=O)Nc1cccc(Cl)c1,-3%,7.9µM*
SMILES,Cruzain Triton,Cruzain inh noDet
CCOC(=O)CNS(=O)(=O)c1ccc(C)cc1,-1%,-5%
O=C1CC(c2c(Cl)cccc2Cl)c2c(ccc3ccccc23)N1 (stereo not drawn),-13%,5%
CC(C)[C@@H]1NC(=O)c2cc([N+](=O)[O-])cc(I)c2NCC[C@@H](C(N)=O)NC(=O)[C@H](CO)NC1=O,-11%,u
Cc1ccc2c(c1)N(C(=O)N1CCC(C(=O)NCc3ccccc3F)CC1)CC(C)O2 (stereo not drawn),-2%,11%
O=C(COc1ccc(/C=N/NC(=O)c2ccccc2)cc1)Nc1ccc([N+](=O)[O-])cc1,2%,13µM*
NC1=C2NC=N[C@@H]2N(C/C=C\c2ccccc2)C=N1,2%,-3%
Cn1cc(S(=O)(=O)N2CCCCC2)cc1C(=O)N1CCN(c2ccccc2F)CC1,-2%,26%
O=C(c1csnn1)N1CCC2(CC1)CN(C(c1ccccc1)c1ccccc1)C2,-1%,8%
O=C(Nc1nc2ccc(F)cc2s1)C1CCN(S(=O)(=O)c2cc([N+](=O)[O-])ccc2Cl)CC1,-8%,10µM*
O=C(CSc1nnc(SCc2cccc3ccccc23)s1)N=Nc1c(O)[nH]c2ccccc12,-4%,7.9µM*
COc1cccc(NC(=O)CSc2ncnc3c2oc2ccccc23)c1,-4%,22%
CCC(CC)C(=O)Nc1cccc(-c2nc3cccnc3s2)c1,-5%,-14%
Cc1ccc(C)c2sc(NC(=O)c3nc4ccccc4s3)nc12,-1%,10µM*
CCOC(=O)c1ccc(NC(=O)c2c(C)oc3nc(C)nc(N4CCCC4)c23)cc1,-1%,-1%
O=C(/C=C/c1ccc(Cl)c([N+](=O)[O-])c1)Nc1ccc(N2CCCC2)c(Cl)c1,-2%,20µM*
Cc1ccc2[nH]c3c(=O)n(CCC4=CCCCC4)cnc3c2c1,0%,-20%
COc1cc(C2c3c(oc4ccc(F)cc4c3=O)C(=O)N2c2nc(C)c(C)s2)cc(OC)c1OC (stereo not drawn),2%,23%
Cc1c2cnn(CC(=O)NC(C)C)c(=O)c2c(C)n1Cc1cccc(Cl)c1,-1%,20%
CCCOc1ccc(/C=N/Nc2cccc([N+](=O)[O-])c2)c(O)c1,-5%,u
Cc1ccc(NC(=O)/C(C#N)=C/c2cc(C)n(-c3ccc(N4CCOCC4)c([N+](=O)[O-])c3)c2C)c(C)c1,-1%,u
N[C@@H](Cc1cc(I)c(Oc2ccc(O)c(I)c2)c(I)c1)C(=O)O,u,13µM*!
COc1ccc2c(c1)NC(c1ccc(Cl)cc1)=NC(c1cccs1)=N2,-5%,u
Cc1cc(NC(=O)CCCN2C(=O)/C(=C/c3cccs3)SC2=S)no1,-5%,u
O=C(CSc1nnc(SCc2cccc3ccccc23)s1)c1ccc2c(c1)OCO2,-2%,25µM*
CCCCCn1c(N)c(-c2nc3ccccc3o2)c2c([N+](=O)[O-])nn(C)c(=O)c21,-7%,u
SMILES,Cruzain Triton,Cruzain inh noDet
Cc1nc(/N=C(\N)NC(=O)N2c3ccccc3Sc3ccccc32)nc2ccccc12,-4%,7.9µM*
O=C(CCCN1C(=O)/C(=C/c2ccccc2Cl)SC1=S)Nc1ccccn1,-7%,u
CCCN1Cc2cccc(C(=O)Nc3cc(Cl)ccc3C)c2C1=O,0%,-7%
CC(C)n1nc(C(=O)Nc2nc3ccc(S(C)(=O)=O)cc3s2)c2ccccc2c1=O,3%,14%
CC(C)Oc1ccc(C(=O)N(Cc2ccco2)c2ccccn2)cc1,-2%,0%
FC(F)(F)c1cc(NC(=S)Nc2ccc3cc4ccccc4cc3c2)cc(C(F)(F)F)c1,3%,u
CCOC(=O)CC(C(=O)OCC)C1CCCCC1=O (stereo not drawn),3%,9%
CCCCOc1ccccc1NC(=O)CC1Nc2ccccc2NC1=O (stereo not drawn),0%,25µM*
Cc1ccc(C2=N/C(=C/c3cccs3)C(=O)N2Nc2ccccc2)cc1,1%,25µM*
CCOc1ccc(S(=O)(=O)c2c(C(=O)c3ccccc3)cnc3cc4c(cc23)OCCO4)cc1,-6%,32µM*
COc1ccc(COc2ccsc2C(=O)Nc2ccc(Cl)cc2)cc1,6%,-9%
c1ccc(CCNc2nc3ccccc3n3nnnc23)cc1,3%,13µM*
COc1ccc(NC(=O)COC(C)=O)cc1Cl,0%,0%
c1cc2c3c(cccc3c1)NC1(CCCCCC1)N2,-1%,13µM*
O=c1oc(-c2cccs2)nc2sc3c(c12)CCC3,1%,13µM*
